Records with an inconclusive call do not appear. Active and inactive are the calls of the source. The call rests on the fitted dose curve; in most records, active means well fitted cell-killing curve with a large enough effect; inconclusive means small, poorly fitted or top-dose-only effect, or effect the other way; inactive means no such curve, though single readings can be large or run the other way.
Legend:
[1] = Quantitative High-Throughput drug screen in 47 multiple myeloma cell lines against the NCATS MIPE library collection: FR4_PLB cell viability assay (AID 1918924; further: nearly all actives have a fitted effect of over 35% in size)
In short: (§1)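 Inhibition of cell viability is measured here. Each line was plated at 500 cells per well, treated with MIPE 4.0 drugs, kept 48 hours at 37C, then assayed for ATP content by CellTiter-Glo luminescence.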

[2] = Quantitative High-Throughput drug screen in 47 multiple myeloma cell lines against the NCATS MIPE library collection: Delta47_JCRB cell viability assay (AID 1918925; further: nearly all actives have a fitted effect of over 45% in size)
In short: (§2)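 CellTiter-Glo ATP luminescence gave viability after 48 h compound treatment at 37C of 500 multiple myeloma cells per well. Normalisation used DMSO-only wells as 100% and media-only wells as 0% viability; primary qHTS of approved and investigational drugs.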

[3] = Quantitative High-Throughput drug screen in 47 multiple myeloma cell lines against the NCATS MIPE library collection: EJM_DSMZ cell viability assay (AID 1918926; further: nearly all actives have a fitted effect of over 30% in size)
In short: as §2

[4] = Quantitative High-Throughput drug screen in 47 multiple myeloma cell lines against the NCATS MIPE library collection: AMO1_DSMZ cell viability assay (AID 1918927; further: nearly all actives have a fitted effect of over 30% in size)
In short: as §2

[5] = Quantitative High-Throughput drug screen in 47 multiple myeloma cell lines against the NCATS MIPE library collection: ARD_JJKsccE7 cell viability assay (AID 1918929)
In short: as §2

[6] = Quantitative High-Throughput drug screen in 47 multiple myeloma cell lines against the NCATS MIPE library collection: Karpas620_DSMZ cell viability assay (AID 1918959); further: nearly all actives have a fitted effect of over 30% in size
In short: as §1

[7] = Quantitative High-Throughput drug screen in 47 multiple myeloma cell lines against the NCATS MIPE library collection: KMM1_JCRB cell viability assay (AID 1918960); further: nearly all actives have a fitted effect of over 30% in size
In short: (§3)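 Myeloma cells, 500 per well, were exposed to MIPE 4.0 drugs by pin transfer for 48 h at 37 °C, 5% CO2. Viability was read as ATP luminescence with CellTiter-Glo, normalised to DMSO-only (100%) and medium-only (0%) wells.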

[8] = Quantitative High-Throughput drug screen in 47 multiple myeloma cell lines against the NCATS MIPE library collection: Karpas417_ECACC cell viability assay (AID 1918961); conditions: Karpas417 myeloma viability, CellTiter-Glo ATP luminescence, 48 h; viability (% of DMSO): at 45.8 µM (top of the series)
In short: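 qHTS of the MIPE 4.0 collection: 500 myeloma cells/well, 48 h drug exposure at 37C in 5% CO2, then CellTiter-Glo for 5 min at room temperature before luminescence reading.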

[9] = Quantitative High-Throughput drug screen in 47 multiple myeloma cell lines against the NCATS MIPE library collection: KHM11_PLB cell viability assay (AID 1918962); further: nearly all actives have a fitted effect of over 35% in size
In short: as §1

[10] = Quantitative High-Throughput drug screen in 47 multiple myeloma cell lines against the NCATS MIPE library collection: ARP1_JJKsccF8 cell viability assay (AID 1918928; further: nearly all actives have a fitted effect of over 40% in size)
In short: as §3

Measured: Potency
Potency means the concentration at half of the fitted maximal effect.

CC(=O)Nc1nc(C)c(-c2ccc(Cl)c(S(=O)(=O)NCCO)c2)s1
active: [1] 13.2 µM | [2] 0.662 µM | [3] 11.8 µM | [4] 1.32 µM | [5] 0.418 µM | [6] 6.62 µM | [7] 3.72 µM | [8] 0.132 µM | [9] 0.935 µM

Cc1[nH]nc2ccc(-c3cncc(OC[C@@H](N)Cc4ccccc4)c3)cc12
active: [1] 4.18 µM | [2] 0.526 µM | [3] 1.87 µM | [4] 0.935 µM | [5] 2.09 µM | [6] 2.09 µM | [7] 1.32 µM | [9] 0.235 µM

Cc1ccc(-c2ncn(-c3ccc(Nc4nccc(-c5cccc(N6CCOCC6)c5)n4)cc3)n2)cn1
active: [1] 0.132 µM | [2] 0.105 µM | [3] 0.187 µM | [4] 0.132 µM | [5] 0.105 µM | [7] 0.105 µM | [8] 0.0296 µM | [9] 0.118 µM

COc1cc(Nc2ncc(F)c(Nc3ccc4c(n3)N(COP(=O)(O)O)C(=O)C(C)(C)O4)n2)cc(OC)c1OC
active: [2] 5.9 µM | [3] 23.5 µM | [4] 5.26 µM | [5] 1.18 µM | [8] 1.05 µM | [9] 1.48 µM
inactive: [1]

O=C(CCCCCCNC(=O)c1cnc(N(c2ccccc2)c2ccccc2)nc1)NO
active: [1] 2.96 µM | [2] 3.32 µM | [3] 13.2 µM | [10] 2.96 µM | [5] 4.69 µM | [7] 4.18 µM | [8] 0.59 µM | [9] 10.5 µM

Cc1cc(Nc2ncnc3ccc(-c4ccc(CNCCS(C)(=O)=O)o4)cc23)ccc1Oc1ccn2ncnc2c1
active: [1] 18.7 µM | [2] 1.66 µM | [3] 20.9 µM | [4] 0.935 µM | [5] 2.35 µM | [6] 5.26 µM | [9] 6.62 µM

CCN(CC)CCNC(=O)c1ccc2nc(-c3ccccc3)c(-c3ccc(CN4CCC(n5c(=O)[nH]c6ccccc65)CC4)cc3)nc2c1
active: [1] 14.8 µM | [2] 0.662 µM | [3] 18.7 µM | [4] 1.05 µM | [5] 2.64 µM | [6] 0.935 µM | [7] 1.66 µM | [8] 1.05 µM | [9] 0.332 µM

CN(C)Cc1c(C(=O)NCCOc2ccc(C(=O)NO)cc2)oc2ccccc12
active: [1] 0.526 µM | [2] 1.05 µM | [4] 0.526 µM | [10] 0.526 µM | [5] 0.59 µM | [6] 0.743 µM | [7] 0.469 µM | [8] 0.372 µM | [9] 1.87 µM

CNC(=O)c1cc(Oc2ccc(NC(=O)Nc3cc(C(C)(C)C)nn3-c3ccc4ncccc4c3)c(F)c2)ccn1
active: [1] 4.69 µM | [2] 5.9 µM | [4] 7.43 µM | [10] 8.33 µM | [5] 9.35 µM | [6] 23.5 µM | [7] 16.6 µM | [8] 9.35 µM | [9] 2.64 µM

Nc1nc(NCCNc2ncc(-n3ccnc3)c(-c3ccc(Cl)cc3Cl)n2)ccc1[N+](=O)[O-]
inactive: [8]
active: [1] 13.2 µM | [2] 1.48 µM | [3] 16.6 µM | [10] 11.8 µM | [5] 6.62 µM | [9] 5.26 µM

O=C(Nc1cc(C(F)(F)F)cc(C(F)(F)F)c1)c1cc(Cl)ccc1O
active: [1] 1.32 µM | [2] 1.87 µM | [4] 0.235 µM | [10] 1.05 µM | [5] 0.209 µM | [6] 0.833 µM | [7] 0.132 µM | [8] 0.59 µM | [9] 1.48 µM

C=CCn1c(=O)c2cnc(Nc3ccc(N4CCN(C)CC4)cc3)nc2n1-c1cccc(C(C)(C)O)n1
active: [1] 0.132 µM | [2] 0.418 µM | [3] 1.48 µM | [10] 1.18 µM | [5] 0.264 µM | [7] 0.332 µM | [9] 0.833 µM

COc1c(OCCCN2CCOCC2)ccc2c3n(c(=NC(=O)c4cnc(N)nc4)nc12)CCN3
active: [1] 2.88 µM | [2] 0.182 µM | [4] 0.512 µM | [10] 0.0288 µM | [5] 0.0144 µM | [6] 0.102 µM | [7] 0.0129 µM | [8] 0.0081 µM | [9] 0.575 µM

CCC[C@H](NC(=O)C(C#N)=Cc1cccc(Br)n1)c1ccccc1
active: [1] 2.64 µM | [2] 1.32 µM | [3] 2.96 µM | [10] 4.18 µM | [6] 6.62 µM | [8] 5.9 µM | [9] 1.32 µM

COCCOc1ccc2c(c1)ncn2-c1ccc2cccc(N3CCC(N)CC3)c2n1
active: [1] 10.5 µM | [2] 4.18 µM | [3] 5.9 µM | [5] 2.96 µM | [6] 10.5 µM | [7] 0.526 µM | [8] 0.59 µM | [9] 9.35 µM

CNC(=O)c1ccccc1Nc1nc(Nc2ccc(N3CCOCC3)cc2OC)ncc1Cl
active: [1] 13.2 µM | [2] 0.148 µM | [3] 13.2 µM | [10] 0.935 µM | [5] 0.0935 µM | [7] 0.296 µM | [9] 7.43 µM

c1ccc2c(CCNc3ccc(Nc4ccncc4)cc3)c[nH]c2c1
inactive: [1]
active: [2] 18.7 µM | [3] 14.8 µM | [7] 2.96 µM

COc1cc2c(NC3CCN(C(C)C)CC3)nc(C3CCCCC3)nc2cc1OCCCN1CCCC1
active: [1] 7.43 µM | [2] 4.69 µM | [3] 10.5 µM | [10] 7.43 µM | [6] 8.33 µM | [7] 23.5 µM | [9] 4.69 µM

Cc1ccc(C(N)=O)cc1Nc1nccc(-c2cn(C(C)C)c3cnccc23)n1
active: [1] 9.35 µM | [2] 3.32 µM | [4] 2.64 µM | [10] 6.62 µM | [5] 3.72 µM | [6] 6.62 µM | [7] 4.18 µM | [8] 2.96 µM | [9] 3.32 µM

Cc1nc2cnc3ccc(C#Cc4cccnc4)cc3c2n1-c1ccc(C(C)(C)C#N)cc1
inactive: [7]
active: [1] 0.118 µM | [2] 0.0166 µM | [3] 1.66 µM

O=c1[nH]c(=O)n(C2CCCO2)cc1F (centres undefined)
not listed: [3] | [8]
inactive: all other assays above

COc1cc(C(=O)NS(=O)(=O)c2ccccc2C)ccc1Cc1cn(C)c2ccc(NC(=O)OC3CCCC3)cc12
inactive: [6] | [8]
active: [1] 23.5 µM | [2] 14.8 µM | [3] 16.6 µM | [9] 10.5 µM

CCn1cc(-c2ccnc3[nH]c(-c4cccc(CN(C)C)c4)cc23)c(-c2ccc(NC(=O)N(C)C)cc2)n1
active: [1] 20.9 µM | [2] 3.32 µM | [4] 5.26 µM | [10] 5.9 µM | [5] 8.33 µM | [6] 20.9 µM | [7] 3.32 µM | [8] 1.87 µM | [9] 3.32 µM

Cc1ccc(C(=O)Nc2cccc(C(F)(F)F)c2)cc1-c1ccc2nc(NCCN3CCOCC3)ncc2c1
active: [1] 10.5 µM | [2] 13.2 µM | [4] 3.72 µM | [10] 8.33 µM | [5] 2.64 µM | [6] 2.64 µM | [8] 1.18 µM | [9] 0.743 µM

CC(=O)OCC(=O)[C@@]1(O)[C@H](C)C[C@H]2[C@@H]3C=C(C)C4=Cc5c(cnn5-c5ccccc5)C[C@]4(C)[C@@H]3[C@@H](O)C[C@@]21C
active: [1] 14.8 µM | [2] 5.9 µM | [3] 20.9 µM | [10] 4.69 µM | [6] 8.33 µM | [9] 16.6 µM

CCCCc1nc2cc(C=CC(=O)NO)ccc2n1CCN(CC)CC
active: [1] 0.0833 µM | [2] 0.469 µM | [3] 1.32 µM | [9] 1.48 µM

CC(O)C1C(=O)N2C(C(=O)O)=C(SC3CNC(C(=O)N(C)C)C3)C(C)C12 (centres undefined)
not listed: [4] | [8] | [10]
inactive: all other assays above

CCN1CCN(CC(=O)Nc2ccc(-c3cccc4c(=O)cc(N5CCOCC5)oc34)c3sc4ccccc4c23)CC1
active: [1] 1.48 µM | [2] 0.418 µM | [3] 13.2 µM | [10] 0.264 µM | [5] 0.0118 µM | [7] 0.132 µM | [9] 0.0526 µM

Fc1cc(-c2cccc3ncc(-c4cnn(C5CCNCC5)c4)nc23)cc(F)c1CN1CCOCC1
active: [1] 18.7 µM | [2] 7.43 µM | [3] 20.9 µM | [10] 16.6 µM | [6] 7.43 µM | [8] 0.418 µM | [9] 6.62 µM
inactive: [7]

C=CC(=O)Nc1cc2c(Nc3ccc(F)c(Cl)c3)ncnc2cc1C#CC(C)(C)N1CCN(C)CC1
active: [1] 3.72 µM | [2] 0.469 µM | [4] 0.662 µM | [10] 5.9 µM | [5] 1.05 µM | [6] 0.59 µM | [7] 1.48 µM | [8] 0.59 µM | [9] 2.09 µM

— PubChem BioAssay (NCATS)
